Our source for the enrichment ratio values is a collection of fitness landscapes (doi:10.1126/science.1257360).

Over roughly 140,000 sequences, “enrichment ratio after two sorts for PhoP signalling” has its median near 0; the highest 2% begin near 11. Only a selection was taken, and the highest values are over-represented in it overall.

To fix the notation:
B1: PhoQ; a variant is named by its letters at X, in order, P23837 (parent)
chain: MKKLLRLFFPLSLRVRFLLATAAVVLVLSLAYGMVALIGYSVSFDKTTFRLLRGESNLFYTLAKWENNKLHVELPENIDKQSPTMTLIYDENGQLLWAQRDVPWLMKMIQPDWLKSNGFHEIEADVNDTSLLLSGDHSIQQQLQEVREDDDDAEMTHSVAVNVYPATSRMPKLTIVVVDTIPVELKSSYMVWSWFIYVLSANLLLVIPLLWVAAWWSLRPIEALAKEVRELEEHNRELLNPATTRELTSLVRNLNRLLKSERERYDKYRTTLTDLTHSLKTPLXXLQXXLRSLRSEKMSVSDAEPVMLEQISRISQQIGYYLHRASMRGGTLLSRELHPVAPLLDNLTSALNKVYQRKGVNISLDISPEISFVGEQNDFVEVMGNVLDNACKYCLEFVEISARQTDEHLYIVVEDDGPGIPLSKREVIFDRGQRVDTLRPGQGVGLAVAREITEQYEGKIVAGESMLGGARMEVIFGRQHSAPKDE

The variants in this assay derive from B1. The assay is described as follows: enrichment ratio after two sorts for PhoP signalling (ratio (wild type AVST 3.29)); higher = more functional. The following applies: with PhoP (E. coli).
SIFT: the enrichment ratio is at most 0.25.
With PGDY, the enrichment ratio is at most 0.25.
For the variant QRCP, the enrichment ratio was at most 0.25.
Then NMAF, with at most 0.25; and QMGQ, with at most 0.25; and QVAS, with at most 0.25.
Then SKNA, with at most 0.25; and DLFK, with at most 0.25; and DATT, with at most 0.25.
The result for SHNF reads 9.74; that for IANC, at most 0.25.
TANC: the enrichment ratio was 12.1.
In the case of TDNC, the enrichment ratio turned out to be 13.4.
Then YCNQ, with at most 0.25; and NHNQ, with at most 0.25; and TFNQ, with 13.4.
The result for TFNC reads 2.85.
On to SHNQ, for which the enrichment ratio turned out to be 0.892.
FDNC: the enrichment ratio is at most 0.25.
In the case of KDNC, the enrichment ratio was at most 0.25.
Then THNQ, with 30.9; and KANC, with at most 0.25; and TNPA, with at most 0.25.
Then VGFR, with at most 0.25.
Then YITS, with 0.602; and ECNN, with at most 0.25; and KVKT, with at most 0.25.
As to GNYR, the enrichment ratio is at most 0.25.
Then DIML, with at most 0.25; and MESL, with 13.9.
Then MMSL, with 6.66.
On to MDSL, for which the enrichment ratio is at most 0.25.
The result for TESL reads 12.5.
As for AQSL, the enrichment ratio came to 7.47.
Turning to AESL, the enrichment ratio stood at 11.7.
The result for NESL reads at most 0.25; that for AHSL, 0.581.
Then QESL, with 0.967; and RWWS, with at most 0.25.
Then RAAP, with at most 0.25; and FFQI, with at most 0.25.
For NMFS, the enrichment ratio was at most 0.25.
Regarding AIQP, the enrichment ratio was at most 0.25.
The result for ERDH reads at most 0.25; that for TVNI, 12.6.
In the case of TVNW, the enrichment ratio is at most 0.25.
With TVNY, the enrichment ratio was at most 0.25.
In the case of TVNS, the enrichment ratio came out at 18.9.
The result for FVNS reads at most 0.25.
Then PVNI, with at most 0.25; and WILF, with at most 0.25; and MDWW, with at most 0.25.
Then ACPI, with 9.4.
With RIAV, the enrichment ratio is at most 0.25.
The result for HQNT reads at most 0.25.
Then IGGC, with at most 0.25; and SHMG, with 17.8; and SHCG, with 16.6.
Then THMG, with 2.89; and SHMW, with 0.684; and SHVG, with at most 0.25.
Take THCG: the enrichment ratio turned out to be 5.77.
The result for REDG reads at most 0.25; that for WCII, at most 0.25.
For the variant ENIH, the enrichment ratio was at most 0.25.
Then MRCK, with at most 0.25; and MGLF, with 2.83; and RFHY, with at most 0.25.
The result for MMCI reads at most 0.25; that for SCAE, 8.81; that for TKYM, 25.3.
As to FFYM, the enrichment ratio is at most 0.25.
The result for NGYM reads at most 0.25.
Then TKYN, with at most 0.25.
Then QQYM, with 47.2; and QQYI, with at most 0.25; and QTYM, with 0.346.
As to QGYM, the enrichment ratio was 23.9.
Then TGYM, with 26.5.
The result for MKYM reads 6.46; that for RGYM, at most 0.25; that for QQYN, at most 0.25.
The result for LYSK reads at most 0.25; that for DGPS, at most 0.25; that for NVIN, at most 0.25.
YLDS: the enrichment ratio was at most 0.25.
Regarding TVAW, the enrichment ratio came out at 2.61.
The result for SNQY reads 2.66.
The result for VDNL reads at most 0.25.
Then REKA, with at most 0.25; and QDYM, with at most 0.25.
Turning to QEYM, the enrichment ratio came out at 24.7.
As for QEFM, the enrichment ratio stood at 18.2.
Then QKFM, with at most 0.25; and QRFM, with at most 0.25; and STYM, with 0.458.
For GMSV, the enrichment ratio came to 6.09.
MLVP: the enrichment ratio is at most 0.25.
On to NCCG, for which the enrichment ratio was at most 0.25.
The result for KCWH reads at most 0.25.
Then TGWH, with 19.8; and NEWH, with at most 0.25.
NVWH: the enrichment ratio was at most 0.25.
Take TQWH: the enrichment ratio came to 21.9.
The result for TEWH reads 35.2; that for NAWH, at most 0.25; that for HPWH, at most 0.25.
The result for KSWH reads at most 0.25.
Then HRWH, with at most 0.25; and KAWH, with at most 0.25; and QAWH, with 31.4.
As to KQNP, the enrichment ratio is at most 0.25.
Then RGWC, with at most 0.25; and PCRT, with at most 0.25; and DAYY, with at most 0.25.
The result for HSCT reads at most 0.25.
With VRFP, the enrichment ratio was at most 0.25.
Then DLDP, with at most 0.25; and DHCF, with at most 0.25; and MCIR, with at most 0.25.
TEWI: the enrichment ratio is 4.93.
Then TENT, with 3.14.
On to NELD, for which the enrichment ratio is at most 0.25.
Then TELA, with 16.8; and TELT, with 14.5.
For the variant TEVT, the enrichment ratio turned out to be 3.71.
Then TEAT, with 17.
The result for TEYI reads 8.43.
The result for TEFT reads 5.71; that for TEET, at most 0.25; that for TELD, 13.4.
Consider MELD, for which the enrichment ratio was at most 0.25.
The result for NHGP reads at most 0.25; that for KQPT, at most 0.25.
The result for KTHI reads at most 0.25.
For the variant QTDQ, the enrichment ratio is at most 0.25.
Consider GRFL, for which the enrichment ratio is at most 0.25.
The result for AWWN reads at most 0.25.
Then HNIY, with at most 0.25; and YESG, with 0.306.
Then QELC, with at most 0.25; and TELN, with 21.6.
For TELC, the enrichment ratio was 11.4.
Then NELH, with 2.12; and DELY, with at most 0.25.
The result for TELY reads 15.5.
As to TEYN, the enrichment ratio worked out at 3.14.
The result for HPLH reads at most 0.25; that for NELY, at most 0.25.
As for HPLN, the enrichment ratio is at most 0.25.
As to TELH, the enrichment ratio was 11.2.
Then NELC, with 5.14; and KTRY, with at most 0.25.
Then PMLD, with at most 0.25; and APTN, with at most 0.25; and QRGT, with at most 0.25.
Take QEGT: the enrichment ratio was 24.3.
Then QGGT, with 8.36; and TEAF, with 13.8; and TEAA, with 2.61.
Then MEAF, with at most 0.25; and TEAS, with 16.2; and QEAF, with at most 0.25.
On to MEAS, for which the enrichment ratio is 3.94.
The result for QEAD reads at most 0.25; that for TEAD, 16.8.
The result for QEAS reads 10.1; that for EISC, at most 0.25; that for KVKA, at most 0.25.
The result for EFER reads at most 0.25; that for EFNA, at most 0.25.
For IKFE, the enrichment ratio was at most 0.25.
Then PTLL, with at most 0.25; and SHIM, with 2.2.
Then PILC, with at most 0.25.
NELF: the enrichment ratio is at most 0.25.
Then YTYS, with at most 0.25; and MELF, with 0.528.
For CDYS, the enrichment ratio was at most 0.25.
The result for TELL reads 16.9.
As to MELL, the enrichment ratio was 3.52.
The result for TEYS reads 11.9; that for TELP, at most 0.25; that for TELF, 12.2.
The result for TELS reads 12.5.
Then TELW, with at most 0.25; and NELL, with at most 0.25.
Regarding PWMG, the enrichment ratio is at most 0.25.
Then ETEG, with at most 0.25; and ASGY, with 3.18; and YDLK, with at most 0.25.
Then MDNI, with at most 0.25; and IQKP, with at most 0.25; and VRDA, with at most 0.25.
The result for WIHY reads at most 0.25; that for FACS, at most 0.25; that for ESAP, at most 0.25.
For RPEH, the enrichment ratio is at most 0.25.
Then THGT, with at most 0.25; and NHGT, with at most 0.25.
The result for MELI reads 6.46.
Then TEGT, with 22.6.
In the case of QELI, the enrichment ratio was at most 0.25.
The result for TELI reads 19.5; that for ADTR, at most 0.25.
Then QRFP, with at most 0.25; and VSPY, with at most 0.25.
Regarding QPWC, the enrichment ratio was at most 0.25.
The result for KAWC reads at most 0.25.
The result for QFWC reads 17.1; that for TGWC, 13.8; that for LCWC, at most 0.25.
Turning to TAWC, the enrichment ratio was 11.3.
Then TSWC, with 17.5; and YAWC, with at most 0.25.
Regarding WIWC, the enrichment ratio is at most 0.25.
The result for MMWC reads at most 0.25; that for KSWC, at most 0.25.
The result for QRWC reads at most 0.25.
The result for NPNK reads at most 0.25.
For MMHM, the enrichment ratio is at most 0.25.
The result for SCKK reads at most 0.25; that for TYID, at most 0.25; that for LNTD, at most 0.25.
The result for IKRA reads at most 0.25.
The result for QRQH reads at most 0.25; that for NYNA, at most 0.25; that for MFGV, at most 0.25.
Turning to NRWC, the enrichment ratio is at most 0.25.
Then NEWC, with at most 0.25; and LNWC, with at most 0.25; and HPWC, with at most 0.25.
Then NQWC, with at most 0.25; and TNWC, with at most 0.25.
For the variant MNWC, the enrichment ratio came out at 11.8.
Consider TEWC, for which the enrichment ratio is 33.2.
Then TQWC, with 29.7; and FYWP, with at most 0.25; and RAPP, with at most 0.25.
With TIYT, the enrichment ratio is 2.66.
The result for HIYY reads at most 0.25; that for IYRV, at most 0.25; that for SKMA, 3.27.
Then WRFK, with at most 0.25; and DFPC, with at most 0.25; and YMWR, with at most 0.25.
With YTAI, the enrichment ratio was at most 0.25.
Then QPAI, with at most 0.25; and QAAI, with 12.7; and MKAI, with at most 0.25.
Then TPAI, with at most 0.25.
Turning to MTAI, the enrichment ratio turned out to be 17.8.
The result for GKTK reads at most 0.25.
Then YGMR, with at most 0.25; and ACFV, with at most 0.25.
The result for HMGM reads at most 0.25.
YYLM: the enrichment ratio was at most 0.25.
In the case of ISWM, the enrichment ratio is at most 0.25.
With ISLM, the enrichment ratio amounted to 12.9.
The result for FCLM reads 12.7; that for YCLM, 14.9; that for IALM, 6.67.
The result for HMPM reads at most 0.25; that for HMTM, 11.7.
The result for KCLM reads at most 0.25; that for FVLM, 8.14; that for YCWM, at most 0.25.
As for QYLA, the enrichment ratio is at most 0.25.
RGIA: the enrichment ratio is at most 0.25.
As for WTPQ, the enrichment ratio was at most 0.25.
Then MDVM, with 8.67; and PTAN, with at most 0.25; and QCEP, with at most 0.25.
The result for CALR reads at most 0.25; that for WMFY, at most 0.25.
As to IQQW, the enrichment ratio is at most 0.25.
Then VWEW, with at most 0.25; and HMQF, with at most 0.25.
Then YSKM, with at most 0.25.
The result for WFWG reads at most 0.25.
Turning to GVAV, the enrichment ratio is at most 0.25.
Then FFLM, with at most 0.25.
For the variant TSLM, the enrichment ratio was 16.7.
Then FQLM, with 1.74; and SSLM, with 17.1; and HSLA, with at most 0.25.
The result for NSLM reads 7.81.
The result for HSLM reads 22.1; that for SYLM, at most 0.25.
In the case of HSFM, the enrichment ratio is at most 0.25.
Then KSLM, with at most 0.25.
Then FSLM, with 19.2.
Then QNNM, with at most 0.25.
As for YPIG, the enrichment ratio was at most 0.25.
The result for PMYL reads at most 0.25.
Consider WVSG, for which the enrichment ratio is at most 0.25.
The result for GGKL reads at most 0.25; that for LPCH, at most 0.25.
Then RYCQ, with at most 0.25.
Consider FAPM, for which the enrichment ratio was 0.451.
Then FALM, with 17; and MALM, with 9.02; and HSCK, with at most 0.25.
Then HSWM, with at most 0.25; and HSTM, with 13.1; and AEWY, with 6.65.
